Assay results taken from PubChem BioAssay.
Activity calls are given as the source filed them.

What was measured:
[1] = system: Human papillomavirus type 1a protein E7 (residues 44-93); test: HPV1a E7 fragment binders on microarrays, primary screen, biochemical, small-molecule microarray, residues 44-93, 635 nm fluorescence (AID 1108); details: small-molecule microarray binding, fluorescence 635 nm; higher = more signal;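 also: E7 fragment applied at 1 µg/mL in TBST for 1 h at 4 C; score combines spot fluorescence with its signal to noise ratio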
[2] = modulators of HCV replicon luciferase signal, primary screen, HCV replication inhibitor project, Huh7 cells, luciferase reporter (AID 1109); details: 48 h, higher = more signal;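 also: huh7 hepatoma cells harbouring a luciferase neomycin HCV replicon reporter; luciferase luminescence as measure of HCV replicon replication; test concentration not given here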
[3] = molecular target: Left-right determination factor 2 (Homo sapiens) (UniProt O00292); test: LEFTY2 binders on small-molecule microarrays, primary screen, biochemical, small-molecule microarray, 635 nm fluorescence scan (AID 1110); details: LEFTY2 binding, higher = more signal
Left-right determination factor 2 (Homo sapiens), sequence (O00292 whole entry, looked up): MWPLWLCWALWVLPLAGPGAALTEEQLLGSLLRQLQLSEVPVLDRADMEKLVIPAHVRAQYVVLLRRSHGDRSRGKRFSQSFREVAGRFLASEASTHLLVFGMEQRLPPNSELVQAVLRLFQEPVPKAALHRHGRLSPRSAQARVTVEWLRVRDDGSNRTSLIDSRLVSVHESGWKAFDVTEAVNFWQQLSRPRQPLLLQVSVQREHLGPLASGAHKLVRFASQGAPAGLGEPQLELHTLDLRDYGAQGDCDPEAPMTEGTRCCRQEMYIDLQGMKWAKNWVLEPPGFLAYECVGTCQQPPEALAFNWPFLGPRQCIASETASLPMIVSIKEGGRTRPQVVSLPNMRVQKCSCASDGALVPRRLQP

[4] = molecular target: Calmodulin-1 (Homo sapiens) (UniProt P0DP23); test: CALM1 binders on microarrays, EGTA buffer, profiling panel, biochemical, small-molecule microarray, Cy5-labelled CALM1 (AID 1111); details: Cy5-CALM1 binding fluorescence, higher = more signal;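 also: labelled calmodulin applied in Tris saline Tween buffer holding calcium plus EGTA and DTT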
[5] = molecular target: Calmodulin-1 (Homo sapiens) (UniProt P0DP23); test: calcium-bound CALM1 binders on microarrays, profiling panel, artefact control for SMM control-protein annotation, biochemical, small-molecule microarray, Cy5-labelled CALM1, plus calcium (AID 1112); details: Cy5-CALM1 binding fluorescence, higher = more signal;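 also: score merges spot fluorescence with signal to noise from triplicate slides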
[6] = small-molecule microarray binders of probe aWnt5a, primary screen, biochemical, biotinylated probe, 635/667 nm fluorescence (AID 1113); details: higher = more signal;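 also: score merges 667 nm fluorescence intensity with signal-to-noise per printed feature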
[7] = small-molecule microarray binders of probe aShh, primary screen, biochemical, biotinylated probe, 635/667 nm fluorescence (AID 1114); details: higher = more signal;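 also: probe is biotin-labelled aShh protein from a stem cell growth factor screen; measures binding of labelled protein to compounds printed on the slide; score merges feature fluorescence at 667 nm with signal-to-noise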
[8] = small-molecule microarray binders of probe aNog, primary screen, biochemical, biotinylated probe, 635/667 nm fluorescence (AID 1115); details: higher = more signal;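 also: probe is biotinylated aNog protein used at 0.15 µg/mL for 1 h at 4 C; z-score combines 667 nm fluorescence of each spot with its signal to noise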
[9] = molecular target: Torsin-1A-interacting protein 1 (Homo sapiens) (UniProt Q5JTV8); test: LAP1 binders from COS7 cell lysate, primary screen, small-molecule microarray, 635/667 nm fluorescence (AID 1116); details: COS7-hLAP1 lysate binding, 635 nm fluorescence, higher = more signal
Torsin-1A-interacting protein 1 (Homo sapiens), sequence (Q5JTV8 whole entry, looked up): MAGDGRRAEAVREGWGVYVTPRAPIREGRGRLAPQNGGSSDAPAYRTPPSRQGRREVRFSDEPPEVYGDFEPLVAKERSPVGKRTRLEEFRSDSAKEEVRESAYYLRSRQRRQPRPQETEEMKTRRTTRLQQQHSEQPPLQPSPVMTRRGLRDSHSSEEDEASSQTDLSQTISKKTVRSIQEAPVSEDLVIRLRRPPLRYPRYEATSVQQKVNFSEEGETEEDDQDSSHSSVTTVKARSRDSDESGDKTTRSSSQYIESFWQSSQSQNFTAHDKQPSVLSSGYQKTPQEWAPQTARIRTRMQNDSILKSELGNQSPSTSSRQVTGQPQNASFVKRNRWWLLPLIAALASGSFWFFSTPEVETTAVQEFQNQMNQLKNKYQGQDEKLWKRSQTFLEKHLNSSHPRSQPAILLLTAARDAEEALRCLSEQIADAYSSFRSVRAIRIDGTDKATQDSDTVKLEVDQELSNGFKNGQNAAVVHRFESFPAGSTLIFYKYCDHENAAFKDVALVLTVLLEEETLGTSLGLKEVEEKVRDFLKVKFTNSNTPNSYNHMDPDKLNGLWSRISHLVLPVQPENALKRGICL

[10] = molecular target: Alpha-bungarotoxin (Bungarus multicinctus) (UniProt P60615); test: alpha-bungarotoxin binders on microarray, profiling panel, artefact control for SMM control protein annotation, biochemical, small-molecule microarray, Alexa647 label, 635/667 nm fluorescence (AID 1117); details: alpha-BTX-A647 binding fluorescence, higher = more signal
Alpha-bungarotoxin (Bungarus multicinctus), sequence (P60615 whole entry, looked up): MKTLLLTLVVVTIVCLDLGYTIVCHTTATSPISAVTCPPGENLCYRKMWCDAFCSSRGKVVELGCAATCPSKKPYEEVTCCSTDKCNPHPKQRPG

Albumin (Bos taurus) = Albumin (Bos taurus) (UniProt P02769); test: bovine serum albumin binders on microarray, profiling panel, artefact control for SMM control protein annotation, biochemical, small-molecule microarray, Alexa647 label, 635/667 nm fluorescence (AID 1118); details: BSA-A647 binding, fluorescence 635 nm, higher = more signal;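 also: score merges 667 nm emission intensity and signal-to-noise per printed compound spot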
Albumin (Bos taurus), sequence (P02769 whole entry, looked up): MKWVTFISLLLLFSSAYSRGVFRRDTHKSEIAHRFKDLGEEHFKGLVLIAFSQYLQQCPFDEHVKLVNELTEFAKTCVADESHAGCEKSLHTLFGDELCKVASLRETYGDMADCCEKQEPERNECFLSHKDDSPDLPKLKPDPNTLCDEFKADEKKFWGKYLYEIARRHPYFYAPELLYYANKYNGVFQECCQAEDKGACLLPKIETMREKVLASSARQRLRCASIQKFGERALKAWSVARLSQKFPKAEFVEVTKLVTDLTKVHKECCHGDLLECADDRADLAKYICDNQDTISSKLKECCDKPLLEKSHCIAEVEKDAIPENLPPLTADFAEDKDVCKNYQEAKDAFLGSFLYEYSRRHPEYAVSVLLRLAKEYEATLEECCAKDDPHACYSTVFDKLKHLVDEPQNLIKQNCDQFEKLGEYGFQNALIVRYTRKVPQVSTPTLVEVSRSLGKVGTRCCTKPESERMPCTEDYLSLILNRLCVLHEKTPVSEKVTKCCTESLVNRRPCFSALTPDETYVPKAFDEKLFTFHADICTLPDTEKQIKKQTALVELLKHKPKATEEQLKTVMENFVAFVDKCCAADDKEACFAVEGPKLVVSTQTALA

[11] = small-molecule microarray binders of probe aXIP, primary screen, biochemical, NeuroSMM set, 635/667 nm fluorescence (AID 1119); details: higher = more signal, called active from +8 up or from −8 down;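 also: probe is the protein aXip251-270 applied at 1 µg/mL to compound-printed slides; binding of probe to printed compounds measured as 667 nm fluorescence plus signal to noise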
[12] = small-molecule binders of probe aNOTCH3, primary screen, biochemical, small-molecule microarray, 635/667 nm fluorescence (AID 1120); details: higher = more signal;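 also: probe is a biotin-tagged antibody raised against NOTCH3 rather than NOTCH3 protein; score merges spot fluorescence near 667 nm with spot signal to noise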
[13] = small-molecule binders of probe aNOTCH2, primary screen, biochemical, small-molecule microarray, 635/667 nm fluorescence (AID 1121); details: higher = more signal;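 also: score merges feature fluorescence read at 667 nm with its signal to noise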
[14] = molecular target: Carbonic anhydrase 2 (Homo sapiens) (UniProt P00918); test: CAII small-molecule binders, profiling panel, biochemical, small-molecule microarray, Alexa647-labelled CAII (AID 1122); details: CAII-A647 binding fluorescence, higher = more signal
[15] = COS7 lysate on small-molecule microarray, probe aHis, 635 nm (AID 1123); details: COS7 cell lysate, fluorescence, higher = more signal;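 also: z-score combines 667nm fluorescence intensity with signal-to-noise per printed compound spot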
[16] = compound binding in COS7 lysate, probe aLAP1, primary screen, cell lysate, small-molecule microarray (AID 1124); details: probe aLAP1, fluorescence, higher = more signal;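 also: lysate comes from COS7 cells expressing LAP1 and is applied at 0.3 µg/mL; score merges spot fluorescence near 667 nm with signal-to-noise over triplicate slides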
Sam68 (KHDRBS1) = test: Sam68 small-molecule binders, primary screen, biochemical, small-molecule microarray, 635 nm fluorescence (AID 1125); details: small-molecule microarray binding, higher = more signal;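 also: score merges 667 nm channel intensity with signal to noise over triplicate slides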
[17] = system: Chordin-like protein 2 (CHRDL2); test: CHRDL2 small-molecule binders, primary screen, biochemical, small-molecule microarray, 635 nm fluorescence (AID 1126); details: small-molecule microarray binding, fluorescence 635 nm; higher = more signal;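 also: printed compound slides probed with Chrdl2 protein at 4 µg/mL for 1 h at 4 C; score merges 667 nm emission intensity with signal to noise over three replicate slides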
[18] = molecular target: Concanavalin-A (Canavalia ensiformis) (UniProt P02866); test: ConA small-molecule binders, primary screen, artefact control for SMM control protein annotation, biochemical, small-molecule microarray, Alexa647 label, 635 nm (AID 1127); details: ConA-A647 binding fluorescence, higher = more signal;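 also: z combines 667 nm emission intensity with signal-to-noise across three replicate slides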
Concanavalin-A (Canavalia ensiformis), sequence (P02866 whole entry, looked up): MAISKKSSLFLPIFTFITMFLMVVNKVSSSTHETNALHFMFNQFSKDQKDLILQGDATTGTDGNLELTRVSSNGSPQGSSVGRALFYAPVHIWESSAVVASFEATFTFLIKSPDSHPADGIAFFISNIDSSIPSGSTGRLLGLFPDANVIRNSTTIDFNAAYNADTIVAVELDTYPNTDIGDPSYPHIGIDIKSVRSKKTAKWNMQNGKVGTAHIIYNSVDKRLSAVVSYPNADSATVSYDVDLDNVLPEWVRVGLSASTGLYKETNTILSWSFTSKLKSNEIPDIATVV

Row | Structure (SMILES) | composite z-score [1] | z-score [2] | composite z-score [3] | composite z-score [4] | composite z-score [5] | composite z-score [6] | composite z-score [7] | composite z-score [8] | composite z-score [9] | composite z-score [10] | composite z-score (Albumin (Bos taurus)) | composite Z-score [11] | composite z-score [12] | composite z-score [13] | composite z-score [14] | composite z-score [15] | composite z-score [16] | composite z-score (Sam68 (KHDRBS1)) | composite z-score [17] | composite z-score [18]
1 | O=P(NCC1(CC2(c3ccccc3)CO2)CC1)(c1ccccc1)c1ccccc1 (stereo not given) | -0.498 | -1.17 | -1.79 | -0.0905 | 0.388 | -0.0384 | 0.826 | -0.45 | -0.225 | -0.879 | 0.0287 | -0.187 (inactive) | -0.159 | -0.0451 | 0.692 | 2.49 | 0.106 | -0.31 | -0.821 | -0.805
2 | O=C1O[C@H](c2ccccc2)[C@H](c2ccccc2)N2[C@H]1[C@@H](C(=O)NC[C@H](O)c1ccccc1)[C@]1(C(=O)Nc3ccc(C#CC4(O)CCCCCC4)cc31)[C@H]2c1ccccc1OCCO | 1.36 | -3.12 | -0.0569 | 0.9 | 0.26 | -0.145 | 0.147 | 0.52 | 0.791 | 0.837 | 0.574 | 0.228 (inactive) | -0.0694 | 0.0785 | 0.411 | 1.45 | 1.29 | 1.32 | 0.117 | 0.8
3 | CC(C)(C)OC(=O)CC[C@]1(C(=O)NCC(O)CO)N=C(c2ccc(OCCCO)cc2)O[C@H]1c1ccccc1CN=[N+]=[N-] (stereo not given in full) | 0.29 | 1.15 | -0.167 | 2.52 | 0.909 | 0.25 | 0.541 | -0.524 | 3.82 | 2.42 | 0.906 | 1.27 (inactive) | 0.883 | 0.382 | 0.747 | 2.82 | 1.58 | 1.16 | 0.0916 | 1
4 | CN(C)CCCCNC(=O)[C@@H]1C[C@@H]2C(=O)N[C@@H](CCCCN)C(=O)N2[C@@H]1c1cccc(OCCO)c1 | 0.572 | -0.289 | -1.55 | -0.328 | -0.547 | -0.12 | 0.0735 | 0.42 | 0.482 | -0.863 | -0.564 | 0.703 (inactive) | -0.0918 | 0.0072 | 0.42 | 2.85 | 0.429 | -0.266 | -0.0061 | 0.344
5 | O=C1OCCC=C[C@H]2OC34C=CCN(c5ccc6ccccc6c5)C(=O)[C@H]3N(CCCCCCO)C(=O)[C@@H]4C12 (stereo not given in full) | 0.404 | 0.0919 | -0.431 | -0.611 | -0.321 | -0.176 | -0.0337 | -0.201 | 0.164 | -1.37 | -0.768 | 0.938 (inactive) | -0.161 | -0.14 | 0.82 | 0.386 | -0.674 | 0.264 | -0.853 | -1.01
6 | CCCCCN1CC=CC23O[C@@H]4C=CCCOC(=O)C4[C@H]2C(=O)N(CCCO)[C@@H]3C1=O (stereo not given in full) | -0.337 | -0.726 | -0.43 | -0.162 | -0.591 | -0.198 | -0.283 | -0.0125 | -0.643 | -0.546 | 0.538 | 0.33 (inactive) | -0.157 | -0.155 | 0.343 | -0.0684 | 0.0581 | -0.0504 | -0.277 | 0.121
7 | O=[N+]([O-])c1ccc(C[n+]2ccc(CCCO)cc2)o1 | 1.15 | -0.341 | 0.69 | 1.2 | 0.561 | -0.0364 | -0.0035 | -0.278 | 0.261 | 1.47 | 0.766 | -0.138 (inactive) | 0.277 | 0.0655 | 0.82 | 1.82 | 0.313 | 0.916 | 0.793 | 1.09
8 | COc1ccc(C(=O)Nc2cccc(CN3C(=O)[C@@]4(O[C@@H](CC(=O)N5Cc6ccccc6C[C@H]5CO)[C@H]([Si](C)(C)c5ccc(OC)cc5)[C@H]4C)c4ccccc43)c2)cc1 | -0.296 | -3.74 | 0.904 | -0.0023 | -0.68 | -0.0643 | 0.353 | 0.118 | 0.965 | 1.27 | -1.04 | 0.008 (inactive) | 0.127 | -0.14 | 0.576 | 1.15 | -0.0148 | 1.04 | 1.38 | 1.08
9 | CN1C(=O)C2C=CC(C(O)C3=C[C@H]4C[C@@H](C3)C4(C)C)N(Nc3ccc([N+](=O)[O-])cc3[N+](=O)[O-])C2C1=O (stereo not given in full) | 1.41 | -0.474 | 0.258 | 1.72 | 0.616 | 0.0194 | 0.223 | 0.836 | 0.975 | 1.51 | 0.909 | 1.09 (inactive) | 0.289 | 0.186 | 0.722 | 2.38 | 0.805 | 1.12 | 0.51 | 1.16
10 | [N-]=[N+]=NCc1ccccc1C[C@]1(C(=O)NCc2ccccc2)COC(c2ccc(OCCCO)cc2)=N1 | 0.953 | -3.59 | -0.0623 | 0.614 | 0.345 | 0.027 | 0.0483 | -0.415 | 1.04 | 0.188 | 0.632 | 0.452 (inactive) | 0.112 | -0.0814 | 0.644 | 1.89 | 0.784 | 1.3 | -0.694 | 0.612
11 | CO[C@H]1O[C@H](CO)[C@@H](OC(=O)Nc2ccccc2-c2ccccc2)[C@H](OC(=O)Nc2ccccc2-c2ccccc2)[C@H]1OC(=O)Nc1ccccc1-c1ccccc1 | 1.05 | -2.43 | 0.591 | 1.08 | -0.588 | 0.0321 | 0.431 | 0.225 | 1.41 | 1.73 | 0.784 | 0.341 (inactive) | 0.275 | -0.0759 | 0.503 | 1.96 | -0.32 | 1.3 | 0.0309 | 1.15
12 | O=C1OCCC/C=C\[C@H]2OC34C=CCN(CCN5CCOCC5)C(=O)[C@H]3N(CCO)C(=O)[C@@H]4C12 (stereo not given in full) | -0.359 | 0.0112 | -0.416 | -0.0877 | 0.124 | -0.176 | -0.2 | 0 | -0.0137 | -0.938 | 0.394 | 0.0421 (inactive) | -0.346 | -0.211 | 0.866 | -0.0995 | -0.0129 | -0.779 | -0.601 | -1.09
